# From PMC10726135, “HNF4α isoforms regulate the circadian balance between carbohydrate and lipid metabolism in the liver”
# Whole data set: some 18,000 sequences, median “log2 normalized intensity” near 0.36, cut for the highest 2% near 7.3. The entries come from a sample that favours the highest values as a whole.
# Biological target: T1, HNF4alpha8 (COS-7 nuclear extract) (Homo sapiens, UniProt P41235-5 1-452)
# T1 sequence: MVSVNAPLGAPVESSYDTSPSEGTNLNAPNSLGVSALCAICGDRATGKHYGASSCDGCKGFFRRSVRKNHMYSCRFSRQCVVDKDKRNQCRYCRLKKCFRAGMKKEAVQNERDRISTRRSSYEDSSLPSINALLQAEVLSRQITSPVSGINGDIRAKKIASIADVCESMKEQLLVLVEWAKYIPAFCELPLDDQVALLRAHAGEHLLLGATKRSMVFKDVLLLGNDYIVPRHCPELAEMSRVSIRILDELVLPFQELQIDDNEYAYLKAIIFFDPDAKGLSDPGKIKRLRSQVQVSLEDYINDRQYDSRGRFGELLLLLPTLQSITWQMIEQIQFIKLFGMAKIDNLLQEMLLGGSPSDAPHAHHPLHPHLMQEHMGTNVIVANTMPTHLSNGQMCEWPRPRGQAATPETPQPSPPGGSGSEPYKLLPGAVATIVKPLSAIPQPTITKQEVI
# Test: protein-binding microarray; COS-7 nuclear extract on double-stranded Agilent 4x180k PBM; binding buffer, salt, pH and temperature not given in the material; high values mean tight binding
# Settings: chain copies: 2; label: 3' end of strand 1 on the slide; dsDNA, one strand shown
# Procedure, shortened: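 Binding signal is the background-corrected, normalized gProcessedSignal calculated by Agilent software. It was measured by applying nuclear extracts of COS-7 cells transiently transfected with a human HNF4α isoform expression vector to a custom Agilent SurePrint G3 4x180k array of ~44,000 double-stranded ~60-nt test sequences in quadruplicate, then imaging bound HNF4α on an Agilent G2565CA scanner at 2-µm resolution.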
row,Sequence,binding signal
1,AGGGACTTTGATCTTCTTACCCCTTTGCTGGCCTAGGGAGATTAGAGTATCGGTCGA,3.3 log2 normalized intensity
2,CACAGTGTAGAAGGCAAGGGTCAAGATGTCGCCTAGGGAGATTAGAGTATCGGTCGA,2.31 log2 normalized intensity
3,CTTTAGCACCTTCATCCAAAGATGACCTTTGCCTAGGGAGATTAGAGTATCGGTCGA,8.24 log2 normalized intensity
4,TTTGCTCACTGTAACCTTTGCCCCCCAAGTGCCTAGGGAGATTAGAGTATCGGTCGA,9.22 log2 normalized intensity
5,CCCTTTAGTGCCTGGATCTTGGAACAGGTCGCCTAGGGAGATTAGAGTATCGGTCGA,1.97 log2 normalized intensity
6,AACCCCTTTTCAATTCCTTATCTCGTTCTGGCCTAGGGAGATTAGAGTATCGGTCGA,0.721 log2 normalized intensity
7,CTCCAGGGCACTGCCCTTTGGAACCTGCCCGCCTAGGGAGATTAGAGTATCGGTCGA,6.57 log2 normalized intensity
8,ATATCCTGACTGCTGACCTTTAAGCCTATAGCCTAGGGAGATTAGAGTATCGGTCGA,4.7 log2 normalized intensity
9,AGACTCAGCATGTCTTCTGACCTTTGGCAAGCCTAGGGAGATTAGAGTATCGGTCGA,6.98 log2 normalized intensity
10,CTGTGCTGCCCTTTGCCCTTTGGGAAGGGGGCCTAGGGAGATTAGAGTATCGGTCGA,6.59 log2 normalized intensity
11,CCGTCTCTCACCAAATCCCTGCCCACATCCGCCTAGGGAGATTAGAGTATCGGTCGA,2.23 log2 normalized intensity
12,ATGAAGCAAGAGTCCAAATTCCTAGCCCTCGCCTAGGGAGATTAGAGTATCGGTCGA,2.14 log2 normalized intensity
13,TGCCTGCAGGAGAGAGCAAAGTCCACGCATGCCTAGGGAGATTAGAGTATCGGTCGA,6.82 log2 normalized intensity
14,CCCCATATCCAGTCAATCCCGTGGACTTTGGCCTAGGGAGATTAGAGTATCGGTCGA,6.13 log2 normalized intensity
15,GTCAAAAGGTGTATGTGGACTTTCAACTGCGCCTAGGGAGATTAGAGTATCGGTCGA,6.13 log2 normalized intensity
16,ACCTCCTGGGCCCAAGTGCTCCTCCCCATCGCCTAGGGAGATTAGAGTATCGGTCGA,3.58 log2 normalized intensity
17,AGTGTGGGGTGACTGACTTAACCCTTGCCTGCCTAGGGAGATTAGAGTATCGGTCGA,2.27 log2 normalized intensity
18,GATGCTAGGTTTGTGAGTCCAAAGGTCAGCGCCTAGGGAGATTAGAGTATCGGTCGA,9.81 log2 normalized intensity
19,CTTTGCCCCCAGCCTCTCACAGTAGCCCAGGCCTAGGGAGATTAGAGTATCGGTCGA,4.72 log2 normalized intensity
20,GTAGTGGGGAGGGCATGGACTTTGGAATTAGCCTAGGGAGATTAGAGTATCGGTCGA,8.06 log2 normalized intensity
21,AGTATATTGGCTTGGCTGTGTCCCTTGACCGCCTAGGGAGATTAGAGTATCGGTCGA,3.67 log2 normalized intensity
22,CGCCGCCTCTGCCTCTTGACCCCTTGGCCCGCCTAGGGAGATTAGAGTATCGGTCGA,5.9 log2 normalized intensity

row,Sequence,binding signal
1,CTTGACCTTTGATCCAGGCTCAGTGGGCGTGCCTAGGGAGATTAGAGTATCGGTCGA,5.72 log2 normalized intensity
2,AACATCATAGAGTGTACTTATGCAGACCTGGCCTAGGGAGATTAGAGTATCGGTCGA,0.968 log2 normalized intensity
3,TCACTGACCTCTGCCCTACTGTATATCCTGGCCTAGGGAGATTAGAGTATCGGTCGA,2.89 log2 normalized intensity
4,TACCTGTGCAGATATTTAACCTTTGATCTGGCCTAGGGAGATTAGAGTATCGGTCGA,8.15 log2 normalized intensity
5,AGTGTTTCAAAGGAGTGTCTTTCTCCTTGAGCCTAGGGAGATTAGAGTATCGGTCGA,1.38 log2 normalized intensity
6,GAAACTTATTGTGAACTGGAGCAAAGGTCAGCCTAGGGAGATTAGAGTATCGGTCGA,5.97 log2 normalized intensity
7,TGATAGCCATCTGGTGGACTTTGCTCTGCTGCCTAGGGAGATTAGAGTATCGGTCGA,8.15 log2 normalized intensity
8,AAGCACATACTTCTTCCTGTTTGACCTTCGGCCTAGGGAGATTAGAGTATCGGTCGA,5.61 log2 normalized intensity
9,TTACAGTGTGAATCTCCAACAAGGCAGGAGGCCTAGGGAGATTAGAGTATCGGTCGA,-0.531 log2 normalized intensity
10,CTGCCTTTCCCAGATGGATTGATAGACTTAGCCTAGGGAGATTAGAGTATCGGTCGA,0.78 log2 normalized intensity
11,CAGGTGGGAGGGGTGGACTTTGGCTTTTCCGCCTAGGGAGATTAGAGTATCGGTCGA,6.31 log2 normalized intensity
12,TTATCTTGGTGCCTGCAGAGCCTCCCCATTGCCTAGGGAGATTAGAGTATCGGTCGA,2.69 log2 normalized intensity
13,TTGTTTAGGTACAAAGTCCATTGGAAGCCAGCCTAGGGAGATTAGAGTATCGGTCGA,6.42 log2 normalized intensity
14,CCCCCTATCCCAAGACATCAATTAACTTGTGCCTAGGGAGATTAGAGTATCGGTCGA,3.09 log2 normalized intensity
15,GTTATCTATGGAACATGGACTTTGAACCTCGCCTAGGGAGATTAGAGTATCGGTCGA,10.9 log2 normalized intensity
16,TCGAATGGTATGCTAGAGTACTTGGACTTTGCCTAGGGAGATTAGAGTATCGGTCGA,7.5 log2 normalized intensity
17,AGTGGAATGTGCCCTTTGACCTCTCTCTCCGCCTAGGGAGATTAGAGTATCGGTCGA,8.33 log2 normalized intensity
18,CTCAACCTCCCCCTGGGGACAGGTGTTAATGCCTAGGGAGATTAGAGTATCGGTCGA,2.27 log2 normalized intensity
19,ACTTCGCTGGAGGTGTTAAAGTGCCATTGAGCCTAGGGAGATTAGAGTATCGGTCGA,1.75 log2 normalized intensity
20,CCTTTCTACTGCCAGCCAGGGCCACCCATCGCCTAGGGAGATTAGAGTATCGGTCGA,0.592 log2 normalized intensity
21,GAATCTACAGAATTCTCATGGAGGACTTTGGCCTAGGGAGATTAGAGTATCGGTCGA,3.31 log2 normalized intensity
22,TCTCGCTGCTTCGGCCTTTGACCTCGTGATGCCTAGGGAGATTAGAGTATCGGTCGA,7.09 log2 normalized intensity

row,Sequence,binding signal
1,TTTGCCATTTGGAGAGAGTTTGGCCCCAGTGCCTAGGGAGATTAGAGTATCGGTCGA,2.83 log2 normalized intensity
2,ACTTCTGTCTCCAGAAATCAACCTTTGATCGCCTAGGGAGATTAGAGTATCGGTCGA,8.8 log2 normalized intensity
3,ACAGGTGCTCTTTATCAGCACCAAGAACAAGCCTAGGGAGATTAGAGTATCGGTCGA,-0.837 log2 normalized intensity
4,AAACAGAGGCTGAAATGGTTACAAAGGTCAGCCTAGGGAGATTAGAGTATCGGTCGA,5.42 log2 normalized intensity
5,ATCTCCAGATAAGACTTTGGACTTTGGACCGCCTAGGGAGATTAGAGTATCGGTCGA,11.8 log2 normalized intensity
6,AGCAGCATAAAGGACTTTCAACCCTGTGATGCCTAGGGAGATTAGAGTATCGGTCGA,3.89 log2 normalized intensity
7,CACACTGCAGCAAAACTTTAGGACTTTGAAGCCTAGGGAGATTAGAGTATCGGTCGA,4.12 log2 normalized intensity
8,AAAGCCTAGGCTCCAGGGCACTGCCCTTTGGCCTAGGGAGATTAGAGTATCGGTCGA,3.51 log2 normalized intensity
9,CCTTTGCCCTCCAAACTGAGAGATTTTTTCGCCTAGGGAGATTAGAGTATCGGTCGA,1.05 log2 normalized intensity
10,AGGGTCTTTGCAACTGTGTGTGGCCTGCACGCCTAGGGAGATTAGAGTATCGGTCGA,1.53 log2 normalized intensity
11,CTCCTGGACTTTGGTCTCATGGGCCTAAACGCCTAGGGAGATTAGAGTATCGGTCGA,5.27 log2 normalized intensity
12,GTATGTTCTTAAGATAAGGACTGTTGGACCGCCTAGGGAGATTAGAGTATCGGTCGA,4.24 log2 normalized intensity
13,TTCCACTGACTTGCAACCTTTGCCCTGTTGGCCTAGGGAGATTAGAGTATCGGTCGA,7.2 log2 normalized intensity
14,GCAGGGGATGCCCTTTGACCTCTGCTTCCTGCCTAGGGAGATTAGAGTATCGGTCGA,8.67 log2 normalized intensity
15,GTGTCAACATGGACTTTGTTGTTTGCCTCTGCCTAGGGAGATTAGAGTATCGGTCGA,4.08 log2 normalized intensity
16,TGACCTTTGTCCTGGCACAACTGGATGGTGGCCTAGGGAGATTAGAGTATCGGTCGA,5.2 log2 normalized intensity
17,GACTGACCTTTGATCATTTGAGGGTGACACGCCTAGGGAGATTAGAGTATCGGTCGA,6.1 log2 normalized intensity
18,TGCTAGAGTACTTGGACTTTAACCTTTAGAGCCTAGGGAGATTAGAGTATCGGTCGA,9.71 log2 normalized intensity
19,ATTCCCTTTCTCCTCCCCTCCCCTCCCCCCGCCTAGGGAGATTAGAGTATCGGTCGA,6.78 log2 normalized intensity
20,AGTTTCAACTTAACCCCAGTTTAGCAATTTGCCTAGGGAGATTAGAGTATCGGTCGA,2.08 log2 normalized intensity
21,CTAAGCAGGCACATTCCAGGACCTTTGCTCGCCTAGGGAGATTAGAGTATCGGTCGA,4.83 log2 normalized intensity
22,TGATCCAGGGCAAAGGTCATAATTTGATCCGCCTAGGGAGATTAGAGTATCGGTCGA,6.94 log2 normalized intensity

row,Sequence,binding signal
1,TTTATTTGAAGAAATGGTGGACTTTGTAGCGCCTAGGGAGATTAGAGTATCGGTCGA,6.52 log2 normalized intensity
2,TACATTGGACAACTGTACTTTGGACTGGGGGCCTAGGGAGATTAGAGTATCGGTCGA,6.69 log2 normalized intensity
3,CCACCCTATTGATGCAAGGACAATGTCTAGGCCTAGGGAGATTAGAGTATCGGTCGA,1.38 log2 normalized intensity
4,TTAGGGGTTAGGGTTAGGGTTAGGGTTACGGCCTAGGGAGATTAGAGTATCGGTCGA,1.17 log2 normalized intensity
5,TCATTGCCTCTGGGCTTTGATGGACATTGCGCCTAGGGAGATTAGAGTATCGGTCGA,3.92 log2 normalized intensity
6,AGCACCTGAAGAATTTGGACTTTGCACTAAGCCTAGGGAGATTAGAGTATCGGTCGA,9.19 log2 normalized intensity
7,TCAGACAAGTTGCAGGGATGGACTTTAATCGCCTAGGGAGATTAGAGTATCGGTCGA,7.17 log2 normalized intensity
8,CTAACCAGCTCTATCAGTCTGGGTCCAGTCGCCTAGGGAGATTAGAGTATCGGTCGA,2.82 log2 normalized intensity
9,TTTGGAGTTTGACCTGGAGCCAGGGCCTTTGCCTAGGGAGATTAGAGTATCGGTCGA,3.92 log2 normalized intensity
10,ACTTTGGACTTGGGACTTTCGAGTTAATGCGCCTAGGGAGATTAGAGTATCGGTCGA,4.67 log2 normalized intensity
11,AATGTTTGTAGGGACTTTGACCCCTAAAACGCCTAGGGAGATTAGAGTATCGGTCGA,9.59 log2 normalized intensity
12,AAAGGCCTTTGAAGCTTGAAGGAGTATATGGCCTAGGGAGATTAGAGTATCGGTCGA,0.256 log2 normalized intensity
13,GAGGCTGAAGTGAAGTTACAAAGGTCACACGCCTAGGGAGATTAGAGTATCGGTCGA,6.46 log2 normalized intensity
14,AGGACTTTGGACCGTCTTGTGGATCCTTGGGCCTAGGGAGATTAGAGTATCGGTCGA,5.27 log2 normalized intensity
15,GTTATCACAGGCTTGGAATGTTTCTGTATCGCCTAGGGAGATTAGAGTATCGGTCGA,0.74 log2 normalized intensity
16,TACTTTGCTTCCAAGTTATGCAGACCTTTGGCCTAGGGAGATTAGAGTATCGGTCGA,2.66 log2 normalized intensity
17,GGCTCTCCCGGGGCGGGGGTGACCAGATTAGCCTAGGGAGATTAGAGTATCGGTCGA,1.07 log2 normalized intensity
18,TGTTTGCACTGAGGAATGGAAGGACCTTGGGCCTAGGGAGATTAGAGTATCGGTCGA,2.07 log2 normalized intensity
19,TGATGACTTTTGACCCCAGGGGAAACTCCAGCCTAGGGAGATTAGAGTATCGGTCGA,5.06 log2 normalized intensity
